TRAIL sens C8 = caspase-8 TRAIL sensitization. NB7+C8 cells + TRAIL, ATPlite viability luminescence. inhibition (viability loss, TRAIL sensitization), % at 10 µM. 1% of 360,000 active;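 active = compounds causing at least 50% loss of cell viability in the single-dose screen, relative to plate controls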
SENP8 block-1 = blocks the human protease SENP8; Q96LD8; purified SENP8, Z-RLRGG-aminoluciferin cleavage, luminescence; inhibition, % at 10 µM; 1.2% of 330,000 active; in the data active = inhibition above about 50%
Target sequence (Q96LD8 whole entry, looked up): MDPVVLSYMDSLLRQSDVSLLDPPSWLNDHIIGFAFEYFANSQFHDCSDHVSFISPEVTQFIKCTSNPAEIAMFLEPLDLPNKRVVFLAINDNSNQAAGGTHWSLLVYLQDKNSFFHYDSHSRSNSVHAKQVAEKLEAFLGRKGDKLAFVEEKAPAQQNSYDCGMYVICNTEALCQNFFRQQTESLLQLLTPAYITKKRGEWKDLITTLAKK
SENP8 block-2 = blocks human SENP8 cleavage of Nedd8 substrate; Q96LD8; recombinant SENP8, Nedd8 substrate fluorescence; inhibition, % at 20 µM; 0.64% of 360,000 active; in the data active = inhibition mostly above about 40%, no sharp cut-off; inactive = mostly below about 27%
SENP7 inh = SENP7 protease inhibition; Q9BQF6; recombinant SENP7, Z-RLRGG-aminoluciferin luminescence, 40 min; inhibition, % at 5 µM; 1.5% of 330,000 active; AID 434973;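 active = inhibition above about 50% at the single test dose, limit read from the data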;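 note: plate controls were DMSO with enzyme for no effect and no enzyme buffer wells for full effect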
PPC-1+TRAIL kill = PPC-1 cancer cell killing with TRAIL present. PPC-1 cells + TRAIL, ATPLite viability luminescence. cell killing (% activity), % at 4 µM or 5 µM. 0.41% of 220,000 active. AID 1443;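 active = cell killing above 50% in the first pass at 4 µM, then a duplicate retest at 5 µM averaging 50% or more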;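 note: plate controls were cells with TRAIL plus DMSO for no effect and medium-only wells lacking cells for full effect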
SENP6 block = inhibitors of human SENP6 protease; Recombinant SENP6 catalytic domain, aminoluciferin luminescence; 1.8% of 330,000 active; AID 2599; inhibition, % at 10 µM;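 active = inhibition above about 50% at the single tested dose, limit read from the data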;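 note: plate controls were DMSO wells with enzyme for no effect and DMSO wells lacking enzyme for full effect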
PPC1 cytotox = kills PPC-1 cells | AID 1447 | PPC-1 viability, ATPlite luminescence, overnight | 50% of 1,200 active | shares compounds with PPC-1+TRAIL kill | cytotoxicity, % at 5 µM;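 active = reconfirmed compounds whose average cytotoxicity reaches 50% or more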;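 note: 0% = DMSO-treated cells and 100% = wells holding medium but no cells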
SENP8 conf = confirmation of human SENP8 protease inhibitors; shares compounds with SENP7 inh; Recombinant SENP8, Z-RLRGG-aminoluciferin luminescence, 60 min; inhibition, % at 12.5 µM; 40% of 6,200 active; AID 488912;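 active = mean inhibition across replicates above about 50%, limit read from the data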
SENP6 conf = confirmation of human SENP6 protease inhibitors | inhibition, % at 12.5 µM | recombinant SENP6, Z-RLRGG-aminoluciferin luminescence | shares compounds with SENP7 inh | 58% of 6,200 active
SENP7 conf = human SENP7 inhibition, confirmed; AID 488917; recombinant SENP7, Z-RLRGG-aminoluciferin luminescence, 40 min; inhibition, % at 12.5 µM; 69% of 6,200 active; shares compounds with SENP7 inh
Casp3 SENP sel = inhibits human caspase-3 in SENP selectivity test. purified caspase-3, Z-DEVD-aminoluciferin luminescence, 60 min. AID 488918. inhibition, % at 12.5 µM. 60% of 6,200 active. shares compounds with SENP7 inh;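 active = mean inhibition above about 50%, limit read from the data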;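 note: plate controls were enzyme with DMSO for no effect and wells without caspase-3 for full effect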
Target sequence (P42574 28-227 limits assumed): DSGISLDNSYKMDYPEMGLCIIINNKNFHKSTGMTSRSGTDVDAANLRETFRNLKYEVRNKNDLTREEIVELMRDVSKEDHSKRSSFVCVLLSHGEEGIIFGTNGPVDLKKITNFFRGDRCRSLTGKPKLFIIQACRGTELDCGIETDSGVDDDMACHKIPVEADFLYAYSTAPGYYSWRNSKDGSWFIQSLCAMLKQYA
SENP luc ctr = interferes with luciferase luminescence in SENP counter-screen | shares compounds with SENP7 inh | Pre-incubated SENP8/Z-RLRGG-aminoluciferin, luciferase luminescence interference | inhibition, % at 12.5 µM | 39% of 6,200 active | AID 488919;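 active = mean inhibition above about 50% when retested at one dose, limit read from the data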;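 note: plate controls were DMSO wells with completed reaction for no effect and substrate without enzyme for full effect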
The depositor's hits bear a star; / = no result given. Sampled rows, rich in hits. Any-hit rate of the full collection: about 3%.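 Rule for the calls, unless noted: active = mean inhibition above about 50% in the one-dose retest (limit read from the data); inactive = the rest.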

SMILES | TRAIL sens C8 | SENP8 block-1 | SENP8 block-2 | SENP7 inh | PPC-1+TRAIL kill | SENP6 block | PPC1 cytotox | SENP8 conf | SENP6 conf | SENP7 conf | Casp3 SENP sel | SENP luc ctr
Cc1ccc(CNCCCn2cnc(C(=O)Nc3ccc(C)c(C)c3)n2)o1 | 4 | / | 3 | / | / | / | / | / | / | / | / | /
CC1CCC(NC(=O)c2cc(S(=O)(=O)N(C)C)ccc2N2CCCC2)CC1 (stereo not given) | -30 | 1 | -2 | -3 | / | 49 | / | / | / | / | / | /
COc1ccccc1NC(=O)c1nc[nH]c1C(=O)Nc1ccccc1OC | -5 | 0 | 16 | 0 | 11 | -6 | / | / | / | / | / | /
O=C(N/N=C/c1cccc(OC2CSC2)c1)c1ccccc1O | 16 | 3 | -397 | -9 | 27 | 5 | / | / | / | / | / | /
Cc1ccc(C(=O)Nc2ccc3nccnc3c2)cc1 | 76* | 51* | -396 | 73* | 74* | 67* | 74* | 56* | 55* | 87* | 83* | 27
Cc1cc(C(=O)COC(=O)c2cccn2C)c(C)n1Cc1ccco1 | 63* | 64* | 4 | 67* | 38 | 67* | 24 | 81* | 80* | 94* | 68* | -3
CN(C)c1ccc(Nc2nc(-c3cccnc3)cs2)cc1 | 67* | 87* | 24 | 89* | 70* | 88* | 68* | 43 | 78* | 96* | 92* | 32
CCCCCN1C=CC(=C2C(=O)c3ccccc3C2=O)C=C1 | 96* | 96* | 24 | 97* | 94* | 96* | 94* | 94* | 96* | 100* | 96* | 46
c1csc(-c2nnc(-c3ccc(N4CCOCC4)cc3)o2)c1 | 51* | 11 | -281 | 52* | 46 | 59* | 47 | -12 | -2 | 30 | 32 | 16
CCn1c(C)nc2cc(-c3nc4n(n3)Cc3ccccc3-4)ccc21 | 96* | 96* | -6 | 100* | 94* | 96* | 94* | 99* | 100* | 103* | 99* | 86*
COc1ccccc1NC(=O)COC(=O)c1ccccc1OCC(=O)Nc1ccc(SC(F)F)cc1 | -4 | -5 | 9 | -4 | 1 | -10 | / | / | / | / | / | /
CC1(c2ccc3c(c2)OCCO3)NC(=O)N(CC(=O)Nc2ccccc2F)C1=O (stereo not given) | -4 | 4 | 8 | 10 | / | -1 | / | / | / | / | / | /
O=C(c1ccccc1)n1c(=S)nc2ccccn21 | 84* | 70* | 2 | 90* | 72* | 78* | 74* | 2 | 74* | 93* | 57* | 15
Cc1ccc(CN2CCN(CC3CC4C=CC3C4)CC2)cc1 (stereo not given) | -10 | -12 | 23 | -6 | 0 | -12 | 7 | / | / | / | / | /
COC(=O)c1ccccc1S(=O)(=O)N1CCC(C(=O)NCc2ccco2)CC1 | -10 | 2 | 7 | -8 | / | -11 | / | / | / | / | / | /
O=C(/C=C/Nc1ccc(Br)cc1F)c1ccco1 | 91* | 96* | -410 | 98* | 89* | 95* | 89* | -2 | 93* | 100* | 86* | 28
CCC(C(=O)O/N=C(\N)c1ccc(Cl)cc1)c1ccccc1 (stereo not given) | 32 | -13 | 19 | -7 | 4 | -13 | / | / | / | / | / | /
O=C(Nc1ccc2c(c1)OCCO2)c1ccc(Br)o1 | 61* | 55* | 20 | 74* | 52* | 77* | 51* | 77* | 70* | 91* | 85* | 74*
